Results on 16 compounds are retold here after PubChem BioAssay (Tox21).

Assay [1] in a line: qHTS assay to test for compound auto fluorescence at 535 nm (green) in HEK293 cells (AID 720680). In general terms: qHTS replaces the single test concentration by a dilution series.
Assay [2] is described as follows: qHTS assay to test for compound auto fluorescence at 460 nm (blue) in HEK293 cell free culture (AID 720681). In short, it runs like this:
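Test compounds were pinned into cell-free culture medium (DMEM with 10% FBS) and fluorescence was read directly at Ex/Em 405/460 nm. Signals were expressed as fluorescence equivalents of triamterene, with DMSO vehicle as control.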

A short description of assay [3]: qHTS assay to test for compound auto fluorescence at 535 nm (green) in HEK293 cell free culture (AID 720682). A digest of the protocol: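 Green-label autofluorescence (485 nm excitation, 535 nm emission) measured on compound added to cell-free culture medium (DMEM, 10% FBS). Output is expressed relative to fluorescein.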
Assay [4] is described as follows: qHTS assay to test for compound auto fluorescence at 590 nm (red) in HEK293 cell free culture (AID 720683). A digest of the protocol:
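Tox21 10K library compounds were pinned into cell-free DMEM with 10% FBS and fluorescence was read at excitation 540 nm. Activity is expressed as Rose Bengal sodium equivalency.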

Assay [5] is described as follows: qHTS assay to test for compound auto fluorescence at 590 nm (red) in HepG2 cell free culture (AID 720684). A digest of the protocol:
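Red fluorescence (540 nm excitation, 590 nm emission) was measured after compound transfer into cell-free MEM supplemented with 10% FBS. Values are equivalencies against Rose Bengal sodium.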

A short description of assay [6]: qHTS assay to test for compound auto fluorescence at 460 nm (blue) in HepG2 cell free culture (AID 720685). In short, it runs like this:
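Compound (23 nL) or DMSO pinned into cell-free MEM with 10% FBS; blue fluorescence read at 405/460 nm excitation/emission, expressed as auto-fluorescence equivalency to triamterene.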

A short description of assay [7]: qHTS assay to test for compound auto fluorescence at 535 nm (green) in HepG2 cell free culture (AID 720686).
Assay [8] in a line: qHTS assay to test for compound auto fluorescence at 460 nm (blue) in HepG2 cells (AID 720687). A digest of the protocol: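 Cells (2,000/well in MEM with 10% FBS) attached overnight at 37 C, then were exposed to compound or DMSO for 1 hr at 37 C, 5% CO2. Fluorescence read at Ex/Em 405/460 nm, expressed as triamterene-equivalent signal.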
In assay [9] the target is Glucocorticoid receptor (Homo sapiens) (UniProt P04150). Kind of assay: qHTS assay to identify small molecule agonists of the glucocorticoid receptor (GR) signaling pathway (AID 720691; active = well fitted activation curve with a large enough effect in the signal ratio in the repeat runs, not every such curve was filed as active; the % refers to the signal ratio). A digest of the protocol:
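GR-bla HeLa cells (beta-lactamase reporter under glucocorticoid response element) were plated 4 h at 37 C/5% CO2, given compounds in DMSO, and incubated 18 h at 37 C. LiveBLAzer B/G FRET substrate was added for 2 h at room temperature, then fluorescence intensity read.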

The target is the same in assay [10]. Nature of the assay: qHTS assay to identify small molecule antagonists of the glucocorticoid receptor (GR) signaling pathway (AID 720692; active = well fitted inhibition curve with a large enough effect in the signal ratio in the repeat runs, not every such curve was filed as active; the % refers to the signal ratio; also: potency is read from the fitted curve at half-maximal effect). In short, it runs like this:
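GR-bla HeLa cells (beta-lactamase reporter under glucocorticoid response element) were pre-plated 4 h at 37 C, treated with compounds plus 5 nM dexamethasone (final) for 18 h, then read by LiveBLAzer B/G FRET fluorescence after 2 h.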

A short description of assay [11]: qHTS assay to identify small molecule antagonists of the glucocorticoid receptor (GR) signaling pathway - cell viability counter screen (AID 720693). Also: nearly all actives have a fitted effect of over 55% in size. Also: potency is read from the fitted curve at half-maximal effect.
The nature of assay [12]: qHTS assay for identifying genotoxic compounds that show differential cytotoxicity against isogenic chicken DT40 cell lines with known DNA damage response pathways - wild type cell line (AID 743012). Also: nearly all actives have a fitted effect of over 60% in size. Also: potency is read from the fitted curve at half-maximal effect. A digest of the protocol: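 Parental DNA repair-proficient DT40 cells, 300 per well, were pre-incubated ~0.5 h at 37 C/5% CO2, pin-dosed with compounds in DMSO, then incubated 40 h. Viability was read as CellTiter-Glo luminescence after 30 min at room temperature.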

Assay [13] is described as follows: qHTS assay for identifying genotoxic compounds that show differential cytotoxicity against isogenic chicken DT40 cell lines with known DNA damage response pathways - Rev3 mutant cell line (AID 743014). Also: nearly all actives have a fitted effect of over 55% in size. Also: potency is read from the fitted curve at half-maximal effect.
Assay [14] in a line: qHTS assay for identifying genotoxic compounds that show differential cytotoxicity against isogenic chicken DT40 cell lines with known DNA damage response pathways - Rad54/Ku70 mutant cell line (AID 743015). Also: nearly all actives have a fitted effect of over 60% in size. Also: potency is read from the fitted curve at half-maximal effect.
A short description of assay [15]: qHTS assay to identify small molecule antagonists of the androgen receptor (AR) signaling pathway - cell viability counter screen (AID 743033; also: nearly all actives have a fitted effect of over 45% in size).
Assay [16] is described as follows: qHTS assay to identify small molecule antagonists of the androgen receptor (AR) signaling pathway using the MDA cell line - cell viability counter screen (AID 743041; also: nearly all actives have a fitted effect of over 45% in size). A digest of the protocol:
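MDA-kb2 AR-luc human breast carcinoma cells (MMTV-luciferase, AR/GR responsive) were treated with compounds plus R1881 agonist for 16 h at 37 °C. Viability was read as CellTiter-Fluor fluorescence in the same wells as the reporter assay.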

Values joined by “and” are separate entries in the source; they are usually repeats but may differ in a detail not shown here. Equal entries are not always repeated. Inconclusive results are not listed. Some structures have more than one record in an assay (separate samples or runs), and their calls can disagree. Active and inactive are the calls of the source. Unless noted, calls follow the shape of the dose curve; as a rule, active = well fitted curve in the direction sought with a large enough effect in the repeat runs; inconclusive = weak or mixed curves; inactive = no such curve, though single readings can be large; an effect the other way counts as inactive or inconclusive.

Chain of Glucocorticoid receptor (Homo sapiens) (P04150 whole entry, looked up): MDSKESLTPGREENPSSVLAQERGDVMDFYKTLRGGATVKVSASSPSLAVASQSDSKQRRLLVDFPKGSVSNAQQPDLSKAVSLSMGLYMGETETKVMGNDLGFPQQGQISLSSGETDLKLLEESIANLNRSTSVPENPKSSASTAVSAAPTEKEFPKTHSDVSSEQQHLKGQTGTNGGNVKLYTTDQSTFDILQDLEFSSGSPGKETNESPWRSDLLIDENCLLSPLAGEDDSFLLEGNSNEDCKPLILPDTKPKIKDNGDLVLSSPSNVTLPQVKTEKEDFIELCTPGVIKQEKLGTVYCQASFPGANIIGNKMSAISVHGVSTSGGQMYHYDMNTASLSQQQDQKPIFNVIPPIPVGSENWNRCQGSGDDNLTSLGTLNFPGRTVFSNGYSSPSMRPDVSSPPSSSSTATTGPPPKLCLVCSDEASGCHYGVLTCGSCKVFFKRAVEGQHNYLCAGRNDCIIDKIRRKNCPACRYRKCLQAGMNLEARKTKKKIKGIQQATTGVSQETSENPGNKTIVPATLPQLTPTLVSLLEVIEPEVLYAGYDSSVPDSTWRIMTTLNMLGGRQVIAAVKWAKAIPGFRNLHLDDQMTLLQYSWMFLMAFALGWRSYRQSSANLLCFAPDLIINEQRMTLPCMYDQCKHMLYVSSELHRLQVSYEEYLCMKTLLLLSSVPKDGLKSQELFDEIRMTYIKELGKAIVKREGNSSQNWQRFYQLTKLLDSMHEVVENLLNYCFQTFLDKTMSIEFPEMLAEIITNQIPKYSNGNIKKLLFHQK

`CCCOCCO`: the Potency entry in assay [1], in assay [2], in assay [3], in assay [4], in assay [5] and in assay [6] was “inactive” in each case. Besides, the Potency entry in assay [7], in assay [8], in assay [9], in assay [10], in assay [11] and in [12] was “inactive” each time. Besides, the Potency entry in assay [13], in assay [14], in assay [15] and in assay [16] was “inactive” throughout.
With `CC(=O)OC(C)C`, the Potency entry in [1], in assay [2], in assay [3], in assay [4], in assay [5] and in assay [6] was “inactive” in each case. Also, the Potency result in [7], in [8], in assay [9], in [10], in [11] and in [12] was “inactive” each time. Further, the Potency entry in [13], in assay [14], in [15] and in assay [16] was “inactive” in each case.
For the compound `CN1CCOCC1`, the Potency result in assay [1], in [2], in assay [3], in [4], in assay [5] and in assay [6] was “inactive” each time. Moreover, the Potency entry in assay [7], in assay [8], in assay [9], in assay [10], in assay [11] and in assay [12] was “inactive” each time. Besides, the Potency entry in [13], in [15] and in assay [16] was “inactive” in each case.
In the case of `Oc1c(Cl)ccc(Cl)c1Cl`, the Potency entry in [1], in assay [2], in [3], in assay [4], in assay [5] and in assay [6] was “inactive” in each case. Further, the Potency result in assay [7], in assay [8], in assay [9], in [10], in [11] and in assay [12] was “inactive” throughout. Moreover, the Potency result in assay [13], in assay [14], in [15] and in assay [16] was “inactive” throughout.
Turning to `Cc1ccc([N+](=O)[O-])c(C)c1`, the Potency result in [1], in assay [2], in [3], in assay [4], in assay [5] and in [6] was “inactive” throughout. Also, the Potency result in [7], in assay [8], in assay [9], in assay [10], in assay [11] and in [12] was “inactive” throughout. The Potency result in assay [13], in assay [14], in [15] and in [16] was “inactive” in each case.
For `c1ccc2cc3ccccc3cc2c1`, the Potency entry in assay [1], in assay [2], in assay [3], in assay [4], in assay [5] and in assay [6] was “inactive” in each case. Also, the Potency result in assay [7], in [8], in [9], in [10], in [11] and in assay [12] was “inactive” each time. The Potency result in [13], in [15] and in [16] was “inactive” in each case.
As to `CC1(C)OC(=O)NC1=O`, the Potency entry in assay [1], in assay [2], in assay [3], in [4], in [5] and in assay [6] was “inactive” in each case. Further, the Potency result in assay [7], in assay [8], in assay [9], in assay [10], in [11] and in assay [12] was “inactive” in each case. Also, the Potency result in assay [13], in assay [14], in assay [15] and in assay [16] was “inactive” each time.
Regarding `CN(C)/N=N/c1nc[nH]c1C(N)=O`, the Potency result in [1], in assay [2], in assay [3], in assay [4], in assay [5] and in [6] was “inactive” throughout. Further, the Potency entry in [7], in [8], in assay [9], in assay [10], in assay [11] and in [12] was “inactive” in each case. Further, the Potency entry in [13], in assay [15] and in [16] was “inactive” in each case.
Regarding `NCCS(=O)(=O)O`, the Potency entry in [1], in assay [2], in assay [3], in assay [4], in assay [5] and in [6] was “inactive” each time. The Potency result in assay [7], in assay [8], in assay [9], in assay [10], in [11] and in assay [12] was “inactive” throughout. In addition, the Potency result in assay [13], in [14], in [15] and in [16] was “inactive” throughout.
As for `Brc1nc2ccccc2s1`, the Potency entry in assay [1], in assay [2], in assay [3], in [4], in assay [5] and in [6] was “inactive” each time. Besides, the Potency entry in assay [7], in assay [8], in assay [9], in [10], in [11] and in assay [12] was “inactive” in each case. Besides, the Potency result in [13], in assay [15] and in assay [16] was “inactive” throughout.
Consider `COc1cc([C@H]2Oc3cc([C@H]4Oc5cc(O)cc(O)c5C(=O)[C@@H]4O)ccc3O[C@@H]2CO)ccc1O`, for which the Potency entry in [1], in assay [2], in assay [3], in assay [4], in assay [5] and in assay [6] was “inactive” in each case. Besides, the Potency entry in assay [7], in assay [8], in [9], in assay [10], in [11] and in assay [12] was “inactive” in each case. In addition, the Potency result in assay [13], in [15] and in [16] was “inactive” each time.
With `Clc1ccc(Sc2cc(Cl)c(Cl)cc2Cl)cc1`, the Potency entry in [1], in [2], in assay [3], in [4], in [5] and in [6] was “inactive” each time. In addition, the Potency result in [7], in [8], in assay [9], in assay [10], in assay [11] and in assay [12] was “inactive” each time. Further, the Potency result in assay [13], in assay [15] and in assay [16] was “inactive” in each case.
For the compound `O=C1CCc2ccccc2O1`, the Potency entry in assay [1], in assay [2], in assay [3], in [4], in assay [5] and in [6] was “inactive” throughout. The Potency result in assay [7], in [8], in [9], in assay [10], in assay [11] and in assay [12] was “inactive” each time. Further, the Potency result in [13], in assay [14], in [15] and in assay [16] was “inactive” throughout.
For the compound `COc1ccc(C(=O)c2ccccc2O)c(O)c1`, the Potency result in assay [1], in [2], in assay [3], in assay [4], in assay [5] and in [6] was “inactive” in each case. In addition, the Potency entry in [7], in [8], in [9], in [10], in assay [11] and in assay [12] was “inactive” each time. Besides, the Potency result in assay [13], in [15] and in [16] was “inactive” in each case.
Consider `C[C@]12CC[C@@H]3c4ccc(O)cc4CC[C@H]3[C@@H]1CC[C@H]2O`, for which the Potency result in assay [1], in assay [2], in [3], in [4], in assay [5] and in assay [6] was “inactive” throughout. Further, the Potency entry in assay [7], in [8], in assay [9], in assay [15] and in assay [16] was “inactive” each time. Moreover, the Potency is 6.27 µM (active) in assay [10]; 17.4 µM (active) in assay [11]; 44 µM (active) and 48.6 µM (active) in assay [12]; 24.8 µM (active) and 48.6 µM (active) in [13]; 27.8 µM (active) and 54.5 µM (active) in assay [14].
In the case of `Nc1ccc(N)c(Cl)c1`, the Potency result in assay [1], in [2], in assay [3], in [4], in [5] and in assay [6] was “inactive” in each case. The Potency result in assay [7], in assay [8], in [9], in assay [10] and in [11] was “inactive” each time. The Potency is 68.5 µM (active) and inactive in [12]; 61 µM (active) and inactive in [13].
